IDE exosite inh – insulin-degrading enzyme (human) exo-site inhibition. purified IDE, FL-6b probe fluorescence polarization; active compounds read low. z-score at 20 µM. AID 1259349. 17,000 tested, 6.3% active. P14735;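 active = z-score of -3 or lower, meaning strong loss of probe binding signal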;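 also: His-tagged human IDE residues 42-1019 made in E. coli with 30 nM FL-6b probe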
Target sequence (P14735 42-1019 limits assumed): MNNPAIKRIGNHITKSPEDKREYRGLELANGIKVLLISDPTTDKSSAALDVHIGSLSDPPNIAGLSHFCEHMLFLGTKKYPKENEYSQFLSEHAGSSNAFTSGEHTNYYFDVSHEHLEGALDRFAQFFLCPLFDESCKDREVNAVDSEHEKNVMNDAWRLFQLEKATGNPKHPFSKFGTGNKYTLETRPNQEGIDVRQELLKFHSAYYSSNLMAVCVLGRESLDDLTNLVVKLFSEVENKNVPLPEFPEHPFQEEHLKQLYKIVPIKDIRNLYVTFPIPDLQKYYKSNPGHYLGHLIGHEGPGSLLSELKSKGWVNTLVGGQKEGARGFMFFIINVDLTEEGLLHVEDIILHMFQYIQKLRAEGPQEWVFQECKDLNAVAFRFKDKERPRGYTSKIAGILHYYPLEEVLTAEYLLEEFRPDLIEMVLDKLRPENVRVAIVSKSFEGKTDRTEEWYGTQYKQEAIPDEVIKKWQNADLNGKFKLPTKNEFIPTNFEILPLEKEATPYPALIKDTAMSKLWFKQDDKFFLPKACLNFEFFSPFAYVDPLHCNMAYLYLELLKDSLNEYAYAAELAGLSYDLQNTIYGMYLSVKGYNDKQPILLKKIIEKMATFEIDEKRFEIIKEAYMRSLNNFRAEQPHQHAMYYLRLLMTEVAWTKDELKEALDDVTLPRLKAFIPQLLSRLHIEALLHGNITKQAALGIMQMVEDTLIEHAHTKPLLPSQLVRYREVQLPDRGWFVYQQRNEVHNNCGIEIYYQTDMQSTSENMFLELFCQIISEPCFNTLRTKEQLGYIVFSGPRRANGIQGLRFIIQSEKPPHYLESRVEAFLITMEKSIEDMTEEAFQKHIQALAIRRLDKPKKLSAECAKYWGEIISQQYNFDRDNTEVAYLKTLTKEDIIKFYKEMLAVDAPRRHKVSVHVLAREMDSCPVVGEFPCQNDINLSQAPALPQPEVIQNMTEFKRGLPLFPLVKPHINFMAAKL
The depositor's hits bear a star. Only a selection was taken, and hits are over-represented in it overall.

SMILES	IDE exosite inh
Cc1cccc(-c2ccc(C3[C@@H]4CN(Cc5ccccc5)C[C@H]3N4)cc2)c1 (stereo partly drawn)	-5.1*
CS(=O)(=O)N1[C@H](CO)[C@@H](c2ccc(C#CC3CC3)cc2)[C@@H]1C#N	2.8
OC[C@@H]1[C@H](c2ccc(-c3ccc(F)cc3)cc2)[C@@H]2CN(Cc3cccnc3)CCCCN12	1.4
C/C=C/c1ccc([C@H]2[C@@H](CO)N3C(=O)CN(C(=O)CC4CC4)C[C@@H]23)cc1	-1.4
O=C(Nc1ccc(C(F)(F)F)cc1)N[C@H]1C=C[C@@H](CC(=O)N2CCCCC2)O[C@H]1CO	-0.83
COCC(=O)N1CCCCN2[C@H](CO)[C@@H](c3ccc(-c4ccccc4)cc3)[C@@H]2C1	-0.53
C[C@H](CO)N1C[C@H](C)[C@@H](CN(C)Cc2cccnc2)Oc2ncc(-c3ccc(C#N)cc3)cc2C1=O	-0.23
O=C(c1ccc(F)cc1)N1CC(=O)N2[C@H](CO)[C@@H](c3ccc(-c4ccccc4F)cc3)[C@H]2C1	0.69
N#C[C@H]1[C@H](c2ccccc2C2=CCCC2)[C@@H](CO)N1C(=O)C1CC1	1.4
N#C[C@@H]1[C@H](c2ccc(C#Cc3ccccc3F)cc2)[C@@H](CO)N1C(=O)c1cccnc1	-4*
COc1ccccc1C#Cc1ccc([C@@H]2[C@H](C#N)N(C(=O)C3CCC3)[C@H]2CO)cc1	-7.1*
N#C[C@@H]1[C@H](c2ccccc2-c2cccc(F)c2)[C@H](CO)N1C(=O)CN1CCOCC1	-0.28
O=C(C1CCOCC1)N1C[C@@H]2N[C@H](C1)C2c1ccc(-c2cccc(F)c2)cc1 (stereo partly drawn)	4.2
COc1ccccc1-c1ccccc1[C@H]1[C@@H](C#N)N(C(=O)C2CCC2)[C@H]1CO	0.26
CS(=O)(=O)N1[C@@H]2Cn3c(cccc3=O)[C@H]1[C@@H](C(=O)NCc1ccc(F)cc1)[C@@H]2CO	0.53
O=C(NC1CCCC1)N1CCCCN2[C@H](C1)[C@@H](c1ccc(-c3cccnc3)cc1)[C@@H]2CO	-0.83
N#C[C@@H]1N[C@@H](CO)[C@H]1c1ccc(-c2ccccc2F)cc1	2.1
CCC(=O)N1[C@H](CO)[C@@H](c2ccccc2)[C@@H]1CN(CC)C(=O)c1cccc(F)c1	-1.9
COc1cccc(-c2ccccc2[C@H]2[C@@H](C#N)N(C(=O)c3ccccn3)[C@@H]2CO)c1	-0.39
CS(=O)(=O)N1[C@H](C#N)[C@H](c2ccccc2-c2ccc(F)cc2)[C@H]1CO	1.8
CC(=O)NC[C@H]1[C@@H](c2ccc(-c3ccccc3)cc2)[C@@H](CO)N1C(=O)C1CCC1	2.2
CC(=O)N1CC(=O)N2[C@@H](CO)[C@@H](c3ccc(C#Cc4cccnc4)cc3)[C@@H]2C1	-3.9*
O=C(C[C@H]1CC[C@@H]2NC[C@@H](O)COC[C@H]2O1)Nc1ccc(-c2ccccc2)cc1	-1.4
O=C(c1cccnc1)N1CC(=O)N2[C@@H](CO)[C@@H](c3ccc(/C=C/c4ccccc4)cc3)[C@@H]2C1	-8.6*
COCC(=O)N1CCCCN2[C@H](C1)[C@H](c1ccc(-c3ccc(OC)cc3)cc1)[C@@H]2CO	-0.9
SMILES	IDE exosite inh
OC[C@@H]1[C@@H](c2ccc(-c3ccccc3)cc2)[C@@H]2CN(Cc3ccccn3)CCCCN12	-2.9
COc1cccc(NC(=O)N2C[C@@H](O)COC[C@@H]3O[C@@H](CC(=O)N(C)C)CC[C@H]32)c1	0.61
CCCC#Cc1ccc([C@H]2[C@H](CO)N3C(=O)CN(C(=O)c4ccccn4)C[C@@H]23)cc1	1.1
CO[C@H](C(=O)N(C)C[C@@H]1OCc2ccccc2-c2ccccc2C(=O)N([C@H](C)CO)C[C@H]1C)c1ccccc1	0.23
COCC(=O)N1[C@H](C#N)[C@@H](c2ccc(C#Cc3ccccc3F)cc2)[C@H]1CO	-3.9*
CCC(=O)N1CCCCN2[C@H](CO)[C@@H](c3ccc(C#Cc4ccccc4F)cc3)[C@@H]2C1	-5.8*
CS(=O)(=O)N1[C@@H](C#N)[C@@H](c2ccc(-c3ccccc3F)cc2)[C@@H]1CO	-1.4
COc1ccc(NC(=O)N2CCCCN3[C@H](CO)[C@@H](c4ccc(-c5ccccc5C)cc4)[C@@H]3C2)cc1	0.55
CC(=O)N1CCCCN2[C@H](CO)[C@H](c3ccc(-c4ccc(C)cc4)cc3)[C@@H]2C1	0.45
CC(=O)N(C)C[C@@H]1[C@H](c2ccc(-c3cccnc3)cc2)[C@H](CO)N1C(=O)C1CC1	0.051
Cn1cnc(S(=O)(=O)N2CCCCN3[C@H](C2)[C@@H](c2ccc(-c4ccccc4)cc2)[C@@H]3CO)c1	-1.5
C[C@H](NC(=O)C[C@H]1CC[C@@H]2[C@H](COc3ccc(NS(=O)(=O)c4ccc(Cl)cc4)cc3C(=O)N2C)O1)c1ccccc1	0.0011
O=C1CN(S(=O)(=O)c2ccccc2)C[C@H]2[C@@H](c3ccc(C#CCc4ccccc4)cc3)[C@H](CO)N12	4.5
N#C[C@@H]1[C@@H](c2ccccc2-c2ccc(F)cc2)[C@H](CO)N1c1ncc(-c2ccccc2)s1	1.5
